Results: PubChem BioAssay (NCI)
About 79,000 compounds went through this panel and 15% of them were active in at least one assay; those are over-represented in the sample as a whole. A number with no mark means an inactive call. The source made the active and inactive calls. Rule as the data show it: active = growth inhibition above about 70%; inactive = the rest.

Experiments:
[1] = NCI Yeast Anticancer Drug Screen. Data for the rad50 strain (AID 155);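 also: 0% = growth of vehicle-only cultures of the same strain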; details: S. cerevisiae rad50 strain growth inhibition, hits give high values
Method in brief: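 Inhibition values express reduced yeast growth in compound-treated cultures relative to vehicle-treated controls.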

[2] = NCI Yeast Anticancer Drug Screen. Data for the mec2-1 strain (AID 157); details: S. cerevisiae mec2-1 strain, hits give high values
Method in brief: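 Compounds were applied to mec2-1 yeast cells. Their growth was then compared with that of vehicle-treated cultures to give growth inhibition.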

[3] = NCI Yeast Anticancer Drug Screen. Data for the sgs1 mgt1 strain (AID 161);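 also: 0% = growth of cultures given vehicle only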; details: S. cerevisiae sgs1 mgt1 strain, hits give high values
Method in brief: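 Percent growth inhibition was derived by comparing compound-exposed mutant yeast with vehicle-exposed cultures. The strain carries alterations in DNA damage repair.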

[4] = NCI Yeast Anticancer Drug Screen. Data for the cln2 rad14 strain (AID 165);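 also: 0% = growth equal to vehicle treated cultures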; details: S. cerevisiae cln2 rad14 strain, hits give high values
Method in brief: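 Strain: cln2 rad14 yeast, altered in cell cycle control and DNA damage repair. Read-out: growth inhibition vs vehicle.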

[5] = NCI Yeast Anticancer Drug Screen. Data for the bub3 strain (AID 167); details: S. cerevisiae bub3 mutant strain, hits give high values
Method in brief: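 Steps: expose the mutant yeast strain to compound; grow alongside vehicle-treated cultures; measure growth; express inhibition against the vehicle cultures.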

[6] = NCI Yeast Anticancer Drug Screen. Data for the mlh1 rad18 strain (AID 175); details: S. cerevisiae mlh1 rad18 strain growth inhibition, hits give high values
Method in brief: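 A repair-deficient yeast strain is exposed to test compound, and growth is scored relative to vehicle-treated controls.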

[7] = at 5.0 µM (retest, dose inferred, filed as 0.5)
[8] = at 50.0 µM (retest, dose inferred, filed as 5.0)

SMILES	growth inhibition [1, 7]	growth inhibition [1, 8]	growth inhibition ([1]; at 50.0 µM)	growth inhibition [2, 7]	growth inhibition [2, 8]	growth inhibition ([2]; at 50.0 µM)	growth inhibition [3, 7]	growth inhibition [3, 8]	growth inhibition ([3]; at 50.0 µM)	growth inhibition [4, 7]	growth inhibition [4, 8]	growth inhibition ([4]; at 50.0 µM)	growth inhibition [5, 7]	growth inhibition [5, 8]	growth inhibition ([5]; at 50.0 µM)	growth inhibition [6, 7]	growth inhibition [6, 8]	growth inhibition ([6]; at 50.0 µM)
Cc1cc2c(=O)[nH]c(N)nc2nc1C	-7%	11%	-9.45%	1%	-15%	-17.5%	-13%	-13%	-25%	-2%	-5%	15.1%	-5%	3%	-8.85%	-21%	-2%	-21.5%
C[N+](C)(C)CCN(Cc1cccs1)c1ccccn1	-2%	-9%	20.2%	8%	-16%	29.9%	2%	-20%	-37.8%	-27%	-111%	72.2% (active)	-4%	-10%	-4.2%	-3%	-13%	-2.15%
CC(c1ccc2cccc(F)c2c1)c1ccccc1C(=O)O (configuration not stated)	3%	99% (active)	99% (active)	6%	98% (active)	96% (active)	-1%	96% (active)	98.2% (active)	1%	98% (active)	97.5% (active)	0%	97% (active)	93.9% (active)	5%	99% (active)	98.2% (active)
CN(C)C1C=CCC(c2ccccc2)C1[N+](=O)[O-] (configuration not stated)	1%	83% (active)	93.2% (active)	10%	68%	96.9% (active)	7%	81% (active)	98.5% (active)	5%	70% (active)	92.3% (active)	1%	79% (active)	92.5% (active)	5%	94% (active)	98.8% (active)
CCCCCCCCCCCCCCCCCCNC(=S)/N=C/c1c(O)cc(C)oc1=O	1%	15%	16.1%	8%	38%	-13.7%	-15%	8%	57%	7%	-13%	-30.1%	-2%	-8%	18.9%	10%	29%	15.9%
Cc1ccc(-n2c(CSc3ccc(Cl)cc3)nnc2SCc2nc3ccccc3[nH]2)cc1	-22%	8%	46.9%	-16%	-9%	73.1% (active)	-28%	7%	42.7%	-4%	5%	70.5% (active)	1%	-3%	3.9%	2%	-4%	66.6%
COC(=O)[C@@]12OC[C@]34[C@H]([C@@H](O)[C@@H]1O)[C@@]1(C)CC(=O)C(O)=C(C)[C@@H]1C[C@H]3OC(=O)[C@H](OC(=O)C(Cc1ccccc1)NC(=O)OC(C)(C)C)[C@@H]24 (some centres not stated)	24%	73% (active)	85.8% (active)	26%	68%	79.2% (active)	27%	82% (active)	86.8% (active)	33%	78% (active)	85.9% (active)	31%	80% (active)	83.3% (active)	3%	58%	-65.6%
O=C(O)c1ccc([N+](=O)[O-])cc1.[Ag]	99% (active)	99% (active)	98.8% (active)	100% (active)	99% (active)	99.3% (active)	99% (active)	99% (active)	99.5% (active)	99% (active)	99% (active)	98.9% (active)	99% (active)	99% (active)	99.2% (active)	99% (active)	99% (active)	99.2% (active)
CCSSC12CCCN1C(=O)C(C)N(C)C2=O (configuration not stated)	1%	79% (active)	77.6% (active)	9%	81% (active)	16.4%	7%	49%	11.6%	11%	58%	-61.4%	0%	53%	19.8%	1%	84% (active)	4.5%
Cn1c(=S)c2[nH]c(SC3CCCCC3)nc2n(C)c1=O	46%	68%	94.8% (active)	42%	61%	99.5% (active)	41%	-20%	99.2% (active)	27%	34%	52.5%	52%	63%	98.2% (active)	23%	62%	98.8% (active)
CC(CN1CCCCCCC1)C(c1ccccc1)c1ccccc1 (configuration not stated)	2%	81% (active)	66.3%	-3%	76% (active)	61.8%	7%	98% (active)	94.1% (active)	-5%	73% (active)	96.2% (active)	-2%	87% (active)	98.5% (active)	-3%	89% (active)	86.5% (active)
CC(C)C(=O)c1ccc2ccccc2c1O	-1%	1%	21.4%	2%	-1%	-9.8%	-13%	-8%	4.35%	3%	0%	12.2%	5%	6%	0.5%	-1%	1%	1.05%
COC(=O)c1n[nH]c(C(C)C)c1N=NN(C)C	29%	95% (active)	98.9% (active)	-35%	97% (active)	99.1% (active)	-27%	96% (active)	99% (active)	-11%	98% (active)	99% (active)	-38%	96% (active)	98.3% (active)	-77%	96% (active)	99.2% (active)
CCOC(=O)C1=C(Nc2ccc(Br)cc2)OC/C1=N\NC(=O)c1ccccc1O	11%	11%	50.6%	-16%	-16%	53.5%	7%	7%	71.6% (active)	4%	4%	25.7%	1%	1%	66.8%	5%	5%	67%
O=C1C/C(=C\c2ccccc2)C(=O)c2ccccc2N1	0%	20%	57.8%	-3%	16%	41.8%	-9%	27%	76% (active)	1%	6%	33.6%	-23%	19%	67%	-18%	18%	60.5%
CC1(C)OC2C(COC(c3ccccc3)(c3ccccc3)c3ccccc3)OC(n3ccc(=O)[nH]c3=O)C2O1 (configuration not stated)	57%	92% (active)	75.9% (active)	35%	96% (active)	53.6%	43%	56%	75.3% (active)	28%	75% (active)	52.1%	42%	94% (active)	72.6% (active)	52%	95% (active)	70.5% (active)
Cc1cc(N=O)c(NO)cc1C	3%	29%	95.8% (active)	16%	29%	79.7% (active)	6%	22%	79.7% (active)	2%	16%	65.7%	28%	61%	92.5% (active)	18%	81% (active)	88.8% (active)
COC1CC(C)(NC(C)=O)C2OC(c3ccccc3)OCC2O1 (configuration not stated)	-5%	-16%	81.8% (active)	-11%	-15%	81.2% (active)	-7%	-24%	71.9% (active)	-40%	10%	75.5% (active)	-21%	-8%	82.7% (active)	-1%	-3%	70.4% (active)
O=[N+]([O-])c1ccc(-c2nc(/C=N/N3CCCCC3)cs2)o1	12%	57%	69.7%	1%	26%	43.5%	17%	76% (active)	84.5% (active)	-7%	32%	42.4%	-1%	3%	15.2%	16%	64%	66.5%
